# The list is not random: actives were taken first. Their share in the collection is about 1.4%.
# Mtb MenB inh: M. tuberculosis MenB inhibitors, primary screen, biochemical, absorbance. actives 0.43% (n = 100,000). 1,4-dihydroxy-2-naphthoyl-CoA synthase (Mycobacterium tuberculosis (strain ATCC 25618 / …. MenB enzyme assay, absorbance read-out. AID 540299, 2011. inhibition, % (no concentration beside the values); in the data active = inhibition above about 21%, passing the limit was not always enough
# PV pol inh: poliovirus RdRp elongation inhibitors, primary screen, biochemical, fluorescence polarization, total intensity. Genome polyprotein (Poliovirus type 1 (strain Mahoney)), P03300. poliovirus polymerase elongation; stronger effect = lower value. % elongation, % (compound at 16.7 µg/mL). actives 0.66% (n = 150,000). AID 588519, 2011; in the data active = % elongation below about 90%
# AID504770: growth inhibition of E. coli YBA685, primary screen, V. cholerae RctB inhibitors | E. coli YBA685 rctB-dependent plasmid, OD600 growth, 3 h; stronger effect = lower value | z-score (test concentration not listed) | actives 0.27% (n = 130,000) | AID 504770, 2011; in the data active = z-score below about -2, passing the limit was not always enough
# Mtb MbtI inh: MbtI salicylate synthase inhibitors, primary screen, biochemical, fluorescence intensity. actives 0.89% (n = 100,000). AID 493033, 2011. inhibition, % (concentration not given with the values). purified MbtI enzyme, fluorescence intensity read-out; in the data active = inhibition mostly above about 56%, no sharp cut-off; inactive = mostly below about 77%
# Target sequence (P9WFX0 whole entry, looked up): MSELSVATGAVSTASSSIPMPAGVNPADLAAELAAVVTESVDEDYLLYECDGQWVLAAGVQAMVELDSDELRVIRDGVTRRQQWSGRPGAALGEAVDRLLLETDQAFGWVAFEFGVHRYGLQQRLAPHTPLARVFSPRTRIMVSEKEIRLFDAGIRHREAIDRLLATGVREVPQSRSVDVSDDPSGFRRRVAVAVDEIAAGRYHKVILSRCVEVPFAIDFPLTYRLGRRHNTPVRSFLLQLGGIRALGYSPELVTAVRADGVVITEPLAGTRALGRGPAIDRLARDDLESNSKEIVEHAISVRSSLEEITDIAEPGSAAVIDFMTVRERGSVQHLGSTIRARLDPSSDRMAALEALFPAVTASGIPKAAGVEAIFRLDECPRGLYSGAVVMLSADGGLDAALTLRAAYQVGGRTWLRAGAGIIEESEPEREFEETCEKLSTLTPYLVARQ
# Active calls of the source: *; i = inactive; nt = not tested or not shown; ! = repeats disagree.
SMILES,Mtb MenB inh,PV pol inh,AID504770,Mtb MbtI inh
O=C(O)/C=C/C(=O)c1ccc(F)cc1,nt,43.0*,-2.05,74.0*
N#CSC1C=CS(=O)(=O)C1 (stereo not drawn),nt,nt,-4.8*,nt
O=C(Cc1ccccc1Cl)NC1(O)C(=O)c2ccccc2C1=O,-9.6,83.0*,-0.6,-9.1
CCC(C)CCCNc1n[nH]c(=S)s1 (stereo not drawn),-18.8,96.0,0.3,98.2*
O=C(COC(=O)C1CCCCN1S(=O)(=O)c1ccccc1)Nc1ccccc1C(=O)NC1CC1 (stereo not drawn),-5.5,106.0,-0.25,4.7
COc1ccc(C(=O)NCC23C=CC(O2)C2C(=O)N(c4ccccc4C)C(=O)C23)cc1 (stereo not drawn),-1.5,103.0,-0.2,65.3*
O=c1c(=N\O)/c(=N/O)c(=O)c2ccccc12,-12.4,60.0*,-5.3*,25.0
COC(=O)c1c(NC(=O)C2CCCC2)sc2c1CCCC2,-15.9,82.0*,2.55,nt
O=C1C(Sc2ncn[nH]2)=C/C(=N/S(=O)(=O)c2ccc(F)cc2)c2ccccc21,-5.8,88.0*,-1.2,97.9
CCOC(=O)/C(C#N)=C/c1cn(CCC#N)nc1-c1ccccc1,-24.0,100.0,-1.1,-3.1
CCN1CCCC1CN1CNC(=S)NC1 (stereo not drawn),-17.3,102.0,-0.25,-5.0
Cc1cccc(C(=O)NCc2n[nH]c(=S)n2-c2ccccc2)c1,1.6,102.0,1.6,58.5*
Cc1csc(=Nc2ccccc2F)n1/N=C/c1ccncc1,-22.0,83.0*,-0.3,0.6
COC(=O)c1c(-c2cccs2)csc1NC(=O)c1ccc(C(C)C)cc1,nt,67.0*,nt,nt
COc1cc(/C=C2/SC(=S)N(NC(C)=O)C2=O)ccc1O,i,155.0,-0.2,nt
C=CCc1cccc(/C=N/n2c(-c3ccccc3C)n[nH]c2=S)c1O,-58.6,98.0,2.6,12.7
N#CCn1c(C[S+]=C=N)nc2ccccc2c1=O,-39.6,100.0,0.6,84.3*
S=C(c1ccc(Cl)cc1)N1CCCCC1,-74.6,99.0,0.5,39.0
O=C(NN=C1C2CC3CC(C2)CC1C3)c1ccncc1,3.8,100.0,-0.1,5.2
O=c1cc(-c2c(F)c(F)c(F)c(F)c2F)oc2ccccc12,nt,nt,-0.65,nt
CC(C)[N+]1(C)C2CCC1CC(OC(=O)C(CO)c1ccccc1)C2 (stereo not drawn),-1.4,99.0,nt,-9.6
O/N=C1/CCCc2nn(-c3ccccc3)nc21,17.8,62.0*,0.15,nt
COC(=O)c1c(-c2ccccc2)csc1NC(=O)CCN1CCC(C)CC1,nt,nt,-0.25,nt
CCN(CC)c1ccc(N)c(C)c1,-3.4,101.0,-0.1,98.4*
Cc1ccc(CNc2ccc(C(=O)O)cc2)cc1,11.9,104.0,1.6,3.0
SMILES,Mtb MenB inh,PV pol inh,AID504770,Mtb MbtI inh
Cc1nnc(SCC(=O)Nc2ccccc2)n1N,nt,nt,-0.8,nt
COc1ccc(-c2n[nH]c(=S)n2/N=C/c2c(C)nn(-c3ccccc3)c2C)cc1OC,-17.2,101.0,0.9,1.8
Clc1nc2ccc3nsnc3c2nc1Cl,11.1,42.0*,-0.05,88.1
C1CN2CN3CCN(CN1C3)C2,-27.4,103.0,-2.4*,-9.6
O=C(CCN1c2ccccc2Sc2ccccc21)NC1=NCCS1,-8.6,85.0*,0.1,-19.2
O=C(O)c1cc(=O)c2ccccc2[nH]1,14.5,99.0,1.4,30.9
Cc1sc2c(c1C)c(=O)n(-c1ccc(Cl)cc1)c(=O)n2CC(=O)NC1CCCCC1,3.7,102.0,1.05,10.9
Cn1c(=O)sn(-c2ccccc2)c1=O,3.4,96.0,-5.15*,100.0*
Cn1nnnc1SCC(=O)N1c2ccccc2Sc2ccccc21,-24.0,104.0,0.2,-8.9
c1ccc2oc(SCCSc3nc4ccccc4o3)nc2c1,-0.8,106.0,0,nt
COc1ccccc1-c1noc(-c2ccccc2C(=O)NCc2ccco2)n1,-16.6,105.0,-0.45,59.2*
COC(=O)C1(c2ccccc2)NC(c2ccccc2C)C2C(=O)N(C)C(=O)C21 (stereo not drawn),-54.1,102.0,-0.35,-8.2
CCOC(=O)C1=C(C)N(CCO)C(=O)NC1c1ccc(O)cc1 (stereo not drawn),-19.2,105.0,-0.3,nt
COc1ccc(C2C(C(=O)O)c3ccccc3C(=O)N2Cc2ccc(Cl)cc2)cc1 (stereo not drawn),5.1,103.0,0.45,4.8
CC1SC(=S)NN1c1ccccc1 (stereo not drawn),nt,98.0,-0.7,88.0*
CCCNC(=O)CSc1nnc(-c2ccccc2)n1CC,-3.3,99.0,-1.85,0.8
CCOC(=O)c1cnc2ccccc2c1NCCc1ccccc1,-1.0,100.0,-0.8,40.5
FC(F)(F)c1n[nH]c(=S)n1/N=C/c1c[nH]c2ccccc12,-5.0,95.0,0.25,nt
COc1cccc(C2=NC(=C(C)C)C(=O)O2)c1,13.0,102.0,0,4.3
Cc1ccc(C2=N/C(=C\c3c(C)nn(-c4ccccc4)c3N3CCCC3)C(=O)O2)s1,-11.2,28.0*,-1.75,-1.5
COc1cccc(C(O)C(F)(F)F)c1 (stereo not drawn),28.8*,100.0,0.8,8.1
Cc1cc(N2CCOCC2)cc(C)[n+]1[O-],45.8*,101.0,-0.45,17.4
COc1ccc(CNC(=O)CSc2nc(C)cc(=O)[nH]2)cc1,-12.8,104.0,-1.1,-0.9
CCOC(=O)c1c(C)c(C)c(C)[nH]c1=S,-3.9,101.0,-0.35,90.6*
Cc1ccc(C(=O)NC2CCCCCCC2)cc1I,-8.3,101.0,-0.75,-7.0
SMILES,Mtb MenB inh,PV pol inh,AID504770,Mtb MbtI inh
Cc1ccc(CC(=O)Nc2ccc3c(c2)N(C)C(=O)c2ccccc2S3)cc1,nt,70.0*,nt,nt
CCc1c(C)sc(NC(=O)C2CC3CCC2C3)c1C(=O)OC (stereo not drawn),-7.5,88.0*,0.85,nt
O=c1[nH]c(=S)n(CCc2ccccc2)c2c1CN(CCc1ccccc1)CN2,6.7,103.0,-0.25,-0.3
O=c1ccc2cc3c([nH]c4ccc(Br)cc43)oc-2c1O,-119.3,86.0,0.5,96.8*
CCOC(=O)CCn1cc(/C=C(\C#N)C(N)=S)c(-c2ccccc2)n1,-53.1,89.0*,0.95,51.0
Cc1cccc(OCCCC(=O)O)c1,nt,101.0,1.1,-1.5
CC1C(=O)NN=C1C(=O)N/N=C\c1cccnc1 (stereo not drawn),34.7*,99.0,0.25,36.7
CC1(C)CCC2=C(O1)c1ccccc1C(=O)C2=O,8.2,89.0*,nt,2.4
N#CCOC(=O)c1cc(=O)c2ccccc2o1,2.4,74.0*,0.25,-12.8
COC(=O)Cc1nc(-c2ccccc2)cs1,6.3,86.0*,0.05,9.8
CC(=O)Nc1nonc1NC(=O)c1ccc(C)cc1,-5.9,104.0,0.55,nt
CC(=O)Nc1scc2c1c(=O)oc1ccccc12,-16.7,103.0,-0.6,11.2
C=CCNC(=O)c1c(C)cc(C)cc1C,-9.9,99.0,-0.65,-5.0
Cc1ccc(C2=NNC(c3cccs3)S2)cc1 (stereo not drawn),-3.3,72.0*,0.9,nt

# High-throughput results from PubChem BioAssay.
